This test has as its system HEK293 WT BDD-FVIII-Gluc. Briefly: secreted FVIII-Gluc luciferase Z-score vs DMSO control; higher = more FVIII-Gluc secretion. Particulars: 5 µM. Here is the method: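 Natural plant-compound library (480 compounds, ST catalogue IDs) screened on HEK293 cells stably expressing WT BDD-FVIII-Gaussia luciferase fusion at 5 µM. Secreted Gluc activity in the medium is given as a Z-score relative to DMSO controls.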
On to `CC12CCC3c4ccc(O)cc4CCC3C1CCC2=O` (centres undefined), for which the “secreted FVIII-Gluc luciferase Z-score” value is 0.301.

Take `COc1cc2cc(Oc3ccc4ccc(=O)oc4c3)c(=O)oc2cc1O`: the “secreted FVIII-Gluc luciferase Z-score” value was 0.379. To `Cn1c(=O)c2c(ncn2C)n(C)c1=O` belongs -0.0716; to `O=C(/C=C/c1ccc(O)cc1)c1c(O)cc(O)cc1O`, 0.157; to `CC[C@H](CC[C@@H](C)[C@H]1CC[C@H]2[C@@H]3CC=C4C[C@@H](O)CC[C@]4(C)[C@H]3CC[C@]12C)C(C)C`, -0.318. Turning to `O=C1C[C@@H](c2ccccc2)Oc2cc(O)cc(O)c21`, the “secreted FVIII-Gluc luciferase Z-score” value stood at 0.733.

As to `CC(C)[C@@H](C)/C=C/[C@@H](C)[C@H]1CC[C@H]2C3=CC=C4C[C@@H](O)CC[C@]4(C)[C@H]3CC[C@]12C`, the “secreted FVIII-Gluc luciferase Z-score” value stood at 0.958. With `O=C1OC(=O)C2C3CCC(O3)C12` (centres undefined), the “secreted FVIII-Gluc luciferase Z-score” value is -0.862. As for `COc1cc(/C=C/C(=O)N2CCCCC2=O)cc(OC)c1OC`, the figure is 1.28.

Regarding `Nc1ccn(C2CC(O)C(COP(=O)(O)O)O2)c(=O)n1` (centres undefined), the “secreted FVIII-Gluc luciferase Z-score” value was 0.357. For `O=C(/C=C/c1ccc(O)cc1)c1ccccc1O`, the “secreted FVIII-Gluc luciferase Z-score” value worked out at 0.315. `C[C@H]1C[C@]2(O[C@@H]2C)C(=O)O[C@@H]2CCN(C)C/C=C(/COC(=O)[C@]1(C)O)C2=O`: the “secreted FVIII-Gluc luciferase Z-score” value came out at 0.213. To `COC(=O)C1(O)CC(O)C(NC(C)=O)C(C(O)C(O)CO)O1` (centres undefined) belongs 0.68. To `COc1ccc(-c2oc3cc(OC)c(OC(C)=O)c(OC)c3c(=O)c2OC)cc1OC(C)=O` belongs -0.47; to `Cc1ncc(CO)c(C=O)c1O`, 1.01.

Turning to `COc1ccc2c3c1OC1C(O)C=CC(C=C2)C31CCN(C)C` (centres undefined), the “secreted FVIII-Gluc luciferase Z-score” value is -0.171. Take `COc1ccc2c(OC)c3ccoc3nc2c1OC`: the “secreted FVIII-Gluc luciferase Z-score” value stood at 0.816.

As to `O=c1cc(-c2ccc(O)c(O)c2)oc2cc(O)cc(O)c12`, the “secreted FVIII-Gluc luciferase Z-score” value was -1.34. To `N[C@H](CCC(=O)O)C(=O)O` belongs -0.453; to `COc1ccccc1-c1oc2ccccc2c(=O)c1OC`, 1.49.

On to `Cc1cn([C@H]2C[C@H](O)[C@@H](CO)O2)c(=O)[nH]c1=O`, for which the “secreted FVIII-Gluc luciferase Z-score” value came to 0.713. As for `C=C1CC23C[C@@]1(O)CCC2C12C=CC(O)C(C)(C(=O)O1)C2[C@@H]3C(=O)O` (some centres undefined), the figure is -0.216. With `C[C@H]1[C@H](C)CC[C@]2(C(=O)O)CC[C@]3(C)C(=CCC4[C@@]5(C)C[C@@H](O)[C@H](O)[C@@](C)(CO)[C@@H]5CC[C@]43C)[C@H]12` (some centres undefined), the “secreted FVIII-Gluc luciferase Z-score” value was -0.822.

As for `COC1OC2COC(c3ccccc3)OC2C(O)C1O` (centres undefined), the “secreted FVIII-Gluc luciferase Z-score” value was -1.04. As for `CC1(C)[C@@H]2CC[C@@]1(C)C(=O)C2`, the figure is 0.363; as for `O=c1cc(-c2cccc(O)c2)oc2c(O)c(O)ccc12`, -0.194.

Take `O[C@@H]1COC2C1OC[C@@H]2O` (some centres undefined): the “secreted FVIII-Gluc luciferase Z-score” value is 0.547. Regarding `CN1C(CC(=O)c2ccccc2)CCC[C@H]1C[C@H](O)c1ccccc1` (some centres undefined), the “secreted FVIII-Gluc luciferase Z-score” value was 0.401.

With `CC(=O)[C@H]1CC[C@H]2[C@@H]3CCC4=CC(=O)CC[C@]4(C)[C@H]3CC[C@]12C`, the “secreted FVIII-Gluc luciferase Z-score” value amounted to 0.00749.

Consider `CC/C=C\C/C=C\C/C=C\CCCCCCCC(=O)O`, for which the “secreted FVIII-Gluc luciferase Z-score” value is 0.636. As for `C=C1C(=O)OC2C[C@@]3(C)CCCC(=C)[C@@H]3CC12` (some centres undefined), the figure is -0.82; as for `COc1cc2oc(-c3ccccc3)cc(=O)c2cc1O`, 0.564; as for `Oc1cc(O)c2c(c1)O[C@H](c1ccc(O)c(O)c1)[C@@H](O)C2`, 0.0727. Turning to `N=C(N)NCCC[C@H](N)C(=O)O`, the “secreted FVIII-Gluc luciferase Z-score” value was 0.938. As for `C/C(=C\COc1cc(=O)[nH]c2ccccc12)CCC(O)C(C)(C)O` (centres undefined), the figure is -0.128; as for `CC(C)=CCC/C(C)=C\COc1c2ccoc2cc2oc(=O)ccc12`, -0.466.

Consider `O=c1cc(-c2cccc(O)c2)oc2cc(O)ccc12`, for which the “secreted FVIII-Gluc luciferase Z-score” value was -0.00771. To `O=c1cc(CO)occ1O` belongs 0.0386; to `CC1=C(C/C=C(\C)CCCC(C)CCCC(C)CCCC(C)C)C(=O)c2ccccc2C1=O` (centres undefined), 0.33.
